Source: the supplement of paper PMC8975748
Counter-ions that a name gives are not always drawn. ± gives the standard deviation of the averaged measurements.

Key:
[1] = tested on: Saccharomyces cerevisiae BY4741 SeMeCo community; experiment: mean cell size (pixel area) (pixels); higher = larger cells; conditions: 10 µM; 24 h; SM minimal medium
Procedure, shortened: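 A four-plasmid fluorescent Saccharomyces cerevisiae BY4741 community was tested; each plasmid complements one auxotrophy and carries a fluorescent marker. An overnight preculture at OD600 = 1.0 was diluted to OD600 = 0.3, and 70 µl was added to 384-well plates acoustically predosed with drug (final 10 µM) in SM medium for 24 h. Cells were fixed with paraformaldehyde and imaged by automated confocal microscopy, with analysis in Harmony. Mean cell pixel area per well is averaged over 3 replicates. Same SeMeCo high-content imaging drug screen: Selleck FDA-approved drugs at 10 µM, 24 h in SM medium, 384-well plates, 3 replicates.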

[2] = tested on: Saccharomyces cerevisiae BY4741 SeMeCo community; experiment: z-score of prototroph abundance vs DMSO median; higher = larger share of this subpopulation than in DMSO controls; conditions: 10 µM; 24 h; SM minimal medium; subpopulation (auxotrophy): Prototroph
Procedure, shortened: (§1)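 Cells of a Saccharomyces cerevisiae BY4741 community, carrying four plasmids that each restored one auxotrophy and encoded a distinct fluorescent protein, were pre-grown overnight to OD600 1.0 and diluted to 0.3. A 70 µl volume was added to 384-well plates acoustically predosed with library drugs (10 µM final) and grown 24 h in minimal SM medium. After paraformaldehyde fixation, automated confocal microscopy was used, with single-auxotroph fluorescent strains for thresholds and autofluorescence correction. The abundance of each subpopulation was scored as a z-score against the vehicle-well median.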

[3] = tested on: Saccharomyces cerevisiae BY4741 SeMeCo community; experiment: z-score of subpopulation abundance vs DMSO median, subpopulation auxotrophic for M; higher = larger share of this subpopulation than in DMSO controls; conditions: 10 µM; 24 h; SM minimal medium; subpopulation (auxotrophy): M
Procedure, shortened: as §1

[4] = tested on: Saccharomyces cerevisiae BY4741 SeMeCo community; experiment: z-score of subpopulation abundance vs DMSO median, subpopulation auxotrophic for L; higher = larger share of this subpopulation than in DMSO controls; conditions: 10 µM; 24 h; SM minimal medium; subpopulation (auxotrophy): L
Procedure, shortened: as §1

[5] = tested on: Saccharomyces cerevisiae BY4741 SeMeCo community; experiment: z-score of subpopulation abundance vs DMSO median, subpopulation auxotrophic for U; higher = larger share of this subpopulation than in DMSO controls; conditions: 10 µM; 24 h; SM minimal medium; subpopulation (auxotrophy): U
Procedure, shortened: as §1

[6] = tested on: Saccharomyces cerevisiae BY4741 SeMeCo community; experiment: z-score of subpopulation abundance vs DMSO median, subpopulation auxotrophic for H; higher = larger share of this subpopulation than in DMSO controls; conditions: 10 µM; 24 h; SM minimal medium; subpopulation (auxotrophy): H
Procedure, shortened: as §1

[7] = tested on: Saccharomyces cerevisiae BY4741 SeMeCo community; experiment: z-score of subpopulation abundance vs DMSO median, subpopulation auxotrophic for LU; higher = larger share of this subpopulation than in DMSO controls; conditions: 10 µM; 24 h; SM minimal medium; subpopulation (auxotrophy): LU
Procedure, shortened: as §1

[8] = tested on: Saccharomyces cerevisiae BY4741 SeMeCo community; experiment: z-score of subpopulation abundance vs DMSO median, subpopulation auxotrophic for LM; higher = larger share of this subpopulation than in DMSO controls; conditions: 10 µM; 24 h; SM minimal medium; subpopulation (auxotrophy): LM
Procedure, shortened: as §1

[9] = tested on: Saccharomyces cerevisiae BY4741 SeMeCo community; experiment: z-score of subpopulation abundance vs DMSO median, subpopulation auxotrophic for HU; higher = larger share of this subpopulation than in DMSO controls; conditions: 10 µM; 24 h; SM minimal medium; subpopulation (auxotrophy): HU
Procedure, shortened: as §1

[10] = tested on: Saccharomyces cerevisiae BY4741 SeMeCo community; experiment: z-score of subpopulation abundance vs DMSO median, subpopulation auxotrophic for UM; higher = larger share of this subpopulation than in DMSO controls; conditions: 10 µM; 24 h; SM minimal medium; subpopulation (auxotrophy): UM
Procedure, shortened: as §1

[11] = tested on: Saccharomyces cerevisiae BY4741 SeMeCo community; experiment: z-score of subpopulation abundance vs DMSO median, subpopulation auxotrophic for HL; higher = larger share of this subpopulation than in DMSO controls; conditions: 10 µM; 24 h; SM minimal medium; subpopulation (auxotrophy): HL
Procedure, shortened: as §1

[12] = tested on: Saccharomyces cerevisiae BY4741 SeMeCo community; experiment: z-score of subpopulation abundance vs DMSO median, subpopulation auxotrophic for HLU; higher = larger share of this subpopulation than in DMSO controls; conditions: 10 µM; 24 h; SM minimal medium; subpopulation (auxotrophy): HLU
Procedure, shortened: as §1

[13] = tested on: Saccharomyces cerevisiae BY4741 SeMeCo community; experiment: z-score of subpopulation abundance vs DMSO median, subpopulation auxotrophic for HLM; higher = larger share of this subpopulation than in DMSO controls; conditions: 10 µM; 24 h; SM minimal medium; subpopulation (auxotrophy): HLM
Procedure, shortened: as §1

[14] = tested on: Saccharomyces cerevisiae BY4741 SeMeCo community; experiment: z-score of subpopulation abundance vs DMSO median, subpopulation auxotrophic for HUM; higher = larger share of this subpopulation than in DMSO controls; conditions: 10 µM; 24 h; SM minimal medium; subpopulation (auxotrophy): HUM
Procedure, shortened: as §1

[15] = tested on: Saccharomyces cerevisiae BY4741 SeMeCo community; experiment: z-score of subpopulation abundance vs DMSO median, subpopulation auxotrophic for LUM; higher = larger share of this subpopulation than in DMSO controls; conditions: 10 µM; 24 h; SM minimal medium; subpopulation (auxotrophy): LUM
Procedure, shortened: as §1

[16] = tested on: Saccharomyces cerevisiae BY4741 SeMeCo community; experiment: z-score of subpopulation abundance vs DMSO median, subpopulation auxotrophic for HLUM; higher = larger share of this subpopulation than in DMSO controls; conditions: 10 µM; 24 h; SM minimal medium; subpopulation (auxotrophy): HLUM
Procedure, shortened: as §1

[17] = tested on: Saccharomyces cerevisiae BY4741 SeMeCo community; experiment: z-score of subpopulation abundance vs DMSO median, subpopulation auxotrophic for HM; higher = larger share of this subpopulation than in DMSO controls; conditions: 10 µM; 24 h; SM minimal medium; subpopulation (auxotrophy): HM
Procedure, shortened: as §1

Row | SMILES | mean cell size [1] | z-score of prototroph abundance [2] | z-score of subpopulation abundance [3] | z-score of subpopulation abundance [4] | z-score of subpopulation abundance [5] | z-score of subpopulation abundance [6] | z-score of subpopulation abundance [7] | z-score of subpopulation abundance [8] | z-score of subpopulation abundance [9] | z-score of subpopulation abundance [10] | z-score of subpopulation abundance [11] | z-score of subpopulation abundance [12] | z-score of subpopulation abundance [13] | z-score of subpopulation abundance [14] | z-score of subpopulation abundance [15] | z-score of subpopulation abundance [16] | z-score of subpopulation abundance [17]
1 | C[C@]12CC[C@@H]3c4ccc(O)cc4CC[C@H]3[C@@H]1CC[C@@H]2OC(=O)CCC1CCCC1 [Estradiol Cypionate] | 12.4 ± 0.13 | -0.3 | -0.43 | -0.23 | 0.71 | -0.04 | 0.17 | -0.12 | 0.6 | 0.45 | -0.29 | 0 | 0.33 | 1.22 | 0.29 | 0.52 | 
2 | O=C1Cc2cc(CCN3CCN(c4nsc5ccccc45)CC3)c(Cl)cc2N1 [Ziprasidone HCl] | 12.2 ± 0.18 | -0.07 | 0 | 1.56 | -0.99 | 0.97 | -0.33 | 1.54 | -0.4 |  | 1.22 | 0.15 | 1.1 | 0.81 | 0.56 |  | 0.58
3 | NC(=O)c1ncn([C@@H]2O[C@H](CO)[C@@H](O)[C@H]2O)n1 [Ribavirin] | 12.45 ± 0.12 | -0.16 | -0.5 | -0.43 | 1.52 |  | 0.48 | -0.41 | 0.42 | 0.53 |  | -0.19 | -0.6 | 0.49 | 0.09 | -0.37 | 
4 | CC[C@H]1OC(=O)C[C@@H](O)[C@H](C)[C@@H](O[C@@H]2O[C@H](C)[C@@H](O)[C@H](N(C)C)[C@H]2O)[C@@H](CCN2C[C@H](C)C[C@H](C)C2)C[C@@H](C)C(=O)/C=C/C(C)=C/[C@@H]1CO[C@@H]1O[C@H](C)[C@@H](O)[C@@H](OC)[C@H]1OC [Tilmicosin phosphate] | 12.3 ± 0.3 | 0.18 | -0.36 | 0.06 | -0.3 | 2.1 | -0.57 | -0.81 | -0.34 | -0.01 | -0.13 | -0.18 | -0.09 | -0.09 | -0.25 | -0.75 | 
5 | O=C(O)c1cn(-c2ccc(F)cc2)c2cc(N3CCNCC3)c(F)cc2c1=O [Sarafloxacin HCl] | 12.2 ± 0.18 | 0.01 | -0.64 | -0.74 |  |  | -0.05 | 0.08 | 0.4 |  | -0.42 | -0.35 | -0.84 | 0.61 | 0.54 |  | -0.52
6 | CCCc1nn(C)c2c(=O)[nH]c(-c3cc(S(=O)(=O)N4CCN(C)CC4)ccc3OCC)nc12 [Sildenafil] | 11.4 ± 0.3 | 1.69 | -1.17 | -1.03 |  | -2.48 | -0.5 | -0.52 | 0.7 | -0.73 | -1.43 | -0.35 | -1.11 | -0.61 | -0.21 |  | -0.93
7 | CCCCCCCCCCCCCCCC[N+](C)(C)C [Cetrimonium Bromide (CTAB)] | 10.8 ± 0.24 | -15.6 | -4.82 | -1.79 | -1.73 | 9.21 | 3.88 | 3.5 | 12.8 | 12.1 | 10.9 | 19.1 | 50.7 | 34.1 | 20.6 | 29.4 | 
8 | CN1C2CCC1CC(OC(=O)C(O)c1ccccc1)C2 (stereo unspecified) [Homatropine Bromide] | 12.31 ± 0.032 | -0.38 | -0.4 | -0.11 | 1.49 | -0.41 | 0.66 | -0.11 | 0.61 | 0.94 |  | -0.08 | -0.76 | 0 | 0.09 |  | -1.06
9 | Clc1ccc(COC(Cn2ccnc2)c2ccc(Cl)cc2Cl)c(Cl)c1 (stereo unspecified) [Miconazole Nitrate] | 12.3 ± 0.19 | -8.17 | -6.38 | -2.76 | 3.11 | 29.9 | -0.2 | -3.18 | 15.7 | 1.18 | 9.42 | 11.6 | 19.4 | 6.7 | 0.15 |  | 0.3
10 | CN[C@@H]1[C@@H](O)[C@@H](O[C@@H]2[C@@H](O)[C@H](O[C@H]3OC(CN)=CC[C@H]3N)[C@@H](N)C[C@H]2N)OC[C@]1(C)O [Sisomicin sulfate] | 12.12 ± 0.053 |  | 1.6 | 1.01 | 0.55 |  | 0.28 | 1.22 | 0.07 | 0.74 |  | 0.06 | 0.84 | 0.52 | 1.13 |  | 0.61
11 | O=[N+]([O-])c1ccc(O)c2ncccc12 [Nitroxoline] | 13.6 ± 0.5 | -16.6 | 1.38 | -0.84 | -2.48 | 9.75 | 12.2 | 4.84 | 16.3 | 4.38 | 22.6 | 24.8 | 65.9 | 19.7 | 11 |  | 27.9
12 | Cc1ccc(-c2cc(C(F)(F)F)nn2-c2ccc(S(N)(=O)=O)cc2)cc1 [Celecoxib] | 12.5 ± 0.15 | 0.84 | -0.11 | 0.82 | -0.79 | 0.01 | -0.19 | -0.61 | -0.62 | -0.75 |  | -0.86 | -0.37 | -0.8 | -0.48 |  | -0.54
13 | Clc1ccc(COC(Cn2ccnc2)c2ccc(Cl)cc2Cl)c(Cl)c1 (stereo unspecified) [Miconazole] | 12.5 ± 0.13 |  | -7.11 | -2.13 | 2.67 | 27.8 | 4.36 | -1.8 | 22.4 | 1.59 | 7.22 | 11.1 | 12.2 | 6.04 | 0.67 |  | 0.94
14 | N#C/C(=C1/SC[C@@H](c2ccc(Cl)cc2Cl)S1)n1ccnc1 [Luliconazole] | 12 ± 0.31 | -8.67 | -2.68 | -1.35 | -0.31 | 18.4 | 0.85 | 1.33 | 10.5 | 11.7 | 4.75 | 5.26 | 16.8 | 10.6 | 4.52 |  | 7.54
